# High-throughput results deposited in PubChem by The Scripps Research Institute Molecular Screening Center.
# CHO-K1 Ca PAM = nonselective calcium activators in parental CHO-K1 cells, primary screen, counter-screen for M1 PAM project, cell-based, Fluo-8 calcium fluorescence, full deck, 1536-well; ATP EC20; 0% at ATP EC20, 100% at ATP max; activation, % at 3 µM; hit rate 0.02% among 360,000;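 active = activation above the run cutoff, the mean activation of all test compounds plus 3 SD, cut at about 40% in these data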;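 also: peak over basal fluorescence ratio in a 140 s read after ATP addition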
# CHO-K1 Ca ag = counter-screen for M1 agonists: effect in parental CHO-K1 cells. Fluo-8 calcium fluorescence; scaled to maximal ATP response, vehicle zero. activation, % at 3 µM. hit rate 0.48% among 360,000. AID 602248, 2012; in the data active = activation above about 15%;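 also: untransfected CHO-K1 host cells lacking M1 receptor as counterscreen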
# CHO-K1 Ca antag = nonselective inhibitor or artifact in parental CHO-K1 cells. ATP-induced calcium, Fluo-8 fluorescence. inhibition, % at 3 µM. hit rate 0.6% among 360,000;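 active = inhibition above a per-plate cutoff, the plate's mean sample inhibition plus 3 SD, cut at about 24% in these data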;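 also: 0% = DMSO plus EC80 ATP and 100% = DMSO alone without ATP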
# M1 antag = human M1 muscarinic receptor antagonists, primary screen, CHO-K1 cells, Fluo-8 calcium fluorescence, 1536-well | Muscarinic acetylcholine receptor M1 (Homo sapiens), P11229 | CHO-K1 hM1, ACh EC80 antagonist | inhibition, % at 3 µM | hit rate 1.3% among 360,000 | AID 588852, 2011;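 active = percent inhibition above its own plate's cutoff, namely the mean of that plate's compound wells plus 3 SD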;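 also: peak over basal fluorescence ratio during 140 s after agonist addition; 0% = ACh EC80 plus DMSO and 100% = DMSO alone without agonist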
# Target sequence (P11229 whole entry, looked up): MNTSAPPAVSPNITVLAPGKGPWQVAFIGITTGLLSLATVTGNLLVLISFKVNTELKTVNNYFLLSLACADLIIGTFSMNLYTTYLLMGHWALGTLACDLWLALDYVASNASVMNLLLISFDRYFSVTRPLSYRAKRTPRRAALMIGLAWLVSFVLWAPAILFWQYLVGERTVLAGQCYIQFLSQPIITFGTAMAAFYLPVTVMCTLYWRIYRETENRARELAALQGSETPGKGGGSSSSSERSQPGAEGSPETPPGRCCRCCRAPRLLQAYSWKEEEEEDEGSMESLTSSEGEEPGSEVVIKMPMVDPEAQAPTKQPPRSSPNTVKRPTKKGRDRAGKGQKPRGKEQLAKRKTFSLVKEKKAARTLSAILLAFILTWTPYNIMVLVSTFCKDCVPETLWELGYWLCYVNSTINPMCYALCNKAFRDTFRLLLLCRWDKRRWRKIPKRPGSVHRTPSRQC
# CHRM1 agonist = human M1 muscarinic receptor agonists, primary screen, Fluo-8 calcium fluorescence, CHO-K1 cells, HTS; hit rate 0.33% among 360,000; Muscarinic acetylcholine receptor M1 (Homo sapiens), P11229; CHO-K1 hM1, agonist mode; 0% DMSO, 100% acetylcholine EC100; activation, % at 3 µM;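 active = activation above the run's mean compound activation plus 3 SD, cut at about 16% in these data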;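 also: peak over basal fluorescence ratio within a 140 s kinetic read after compound addition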
# M1 PAM = human M1 muscarinic receptor positive allosteric modulators, primary screen, CHO-K1 cells, Fluo-8 calcium fluorescence, 1536-well. Muscarinic acetylcholine receptor M1 (Homo sapiens), P11229. CHO-K1 hM1, ACh EC20; 0% = ACh EC20, 100% = maximal ACh. activation, % at 3 µM. hit rate 0.088% among 360,000. AID 588819, 2011; in the data active = activation above about 19%, passing the limit was not always enough
# * = called active by the depositor. Only some compounds are listed: those with a hit (about 2.4% of all), similar ones and a draw of the others.
SMILES,CHO-K1 Ca PAM,CHO-K1 Ca ag,CHO-K1 Ca antag,M1 antag,CHRM1 agonist,M1 PAM
COc1cccc(N2C(=O)C3CCCN3C2c2cccs2)c1 (stereo not drawn),26,0,-12,-6,18*,7
CCOC(=O)CNC(=O)N1CCCC(C(=O)c2ccc3c(c2)OCO3)C1 (stereo not drawn),-13,0,1,2,-8,-3
CCc1nnc(NC(=O)CCC(=O)N2CCN(C3CCCCC3)CC2)s1,10,1,-16,-1,19*,-4
CCOC(=O)c1ccc(NC(=O)Nc2ccc(F)cc2)cc1,-6,12,49*,21*,10,-15
C(=C\c1ccccc1)/CN1CCN(C(c2ccnc3ccccc23)c2nnnn2C2CCCCC2)CC1 (stereo not drawn),15,0,-20,17,-7,-26
CC(=O)Nc1ccc(/C=N/N2C(C)CCCC2C)cc1 (stereo not drawn),11,6,-11,-22,3,14
CC1=C(C(=O)N(C)C)CC(CC(=O)NCCCCc2ccccc2)C(=O)N1CCCN1CCCC1=O (stereo not drawn),20,1,-19,-23,5,27*
Fc1cccc(Cc2c(C3CCCCC3)nc3ccc(Br)cn23)c1,10,1,-8,-21,-5,-7
CC1=CC(C)(C)N=C(Nc2ccc(C)cc2)S1,7,1,-20,58*,-10,-36
CCN(CC(=O)Nc1ccc(S(=O)(=O)N2CCCC2)cc1)CC(=O)Nc1ccccc1C(F)(F)F,10,3,-9,20,-6,-12
CCOC(=O)CN(C(=O)CNC(=O)c1ccco1)C(C(=O)NC1CCCC1)c1ccccc1OCC (stereo not drawn),14,2,-1,-3,-3,7
Cc1ccc(C(C)C)c(OCCCN(C)Cc2ccccc2)c1,30,2,-14,59*,-8,-26
O=C(COC(=O)c1cc(Cl)cc(Cl)c1)NCCN1C(=O)CSC1=O,-14,0,26*,3,-7,-4
COc1cc(-c2nc(C(=O)NCC3CCCO3)cc3c2[nH]c2ccccc23)cc(OC)c1OC (stereo not drawn),-15,4,5,11,-3,-12
O=C(Nc1ccc(-c2nc3ccc(NC(=O)c4cccs4)cc3[nH]2)cc1)c1cccs1,4,2,6,38*,-5,-17
Nc1c(Cl)ncnc1Nc1ccc(C(=O)O)cc1,-7,0,-9,-2,-2,-1
Cc1c(NC(=O)c2ccc([N+](=O)[O-])o2)cccc1-c1nc2ncccc2o1,-24,1,0,1,-4,4
O=C1c2ccccc2CC1Sc1nnc(-c2ccncc2)o1 (stereo not drawn),-7,0,24*,-4,1,4
CCN=C1SC(C(=O)Nc2cccc(Br)c2)CC(=O)N1CC (stereo not drawn),-1,8,16,30*,-3,-15
O=C(CSc1nnc(-c2ccncc2)o1)N1CCc2ccccc2C1,10,6,-10,5,-5,0
COc1cccc(CN(C)C(=O)C2CCC(=O)N(Cc3cccc(F)c3)C2)c1 (stereo not drawn),-11,1,4,-13,-2,13
NC(=O)c1ccc(Oc2ncc(C(F)(F)F)cc2Cl)cc1,25,16*,-1,-7,-4,10
COc1ccc(C(CNC(=O)Cc2c(F)cccc2Cl)N2CCCCC2)cc1 (stereo not drawn),8,4,-10,68*,-7,-26
COc1ccc(NC(=O)CN(C)C(=O)c2ccccc2Sc2ncnc3sc(C)c(C)c23)cc1,-4,6,-2,24,-2,-10
